Screening data as filed in PubChem BioAssay.
The entries come from a sample that favours hits as a whole.
nsP2pro inh: Primary qHTS for inhibitors of NSP2Pro chikungunya virus (CHIKV); FRET peptide cleavage, nsP2pro, fluorescence 1 h; Polyprotein P1234 (Chikungunya virus (strain S27-African prototype)), Q8JUX6; Potency, µM (top dose mostly 24.9 µM), inactives show at the highest dose activity change, negative = inhibition, actives largely listed as inhibitors; hit rate 1.1% among 31,000; also: nearly all actives have a fitted effect of over 60% in size
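Recombinant nsP2pro (150 nM) was preincubated with compound 15 min at room temperature in 10 mM Tris-HCl pH 8.0, 0.01% Tween 20. Peptide 2 FRET substrate (2.5 uM) was then added and fluorescence read after 1 h. Seven-point series, up to 25 uM.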
nsP2 cell sec: Secondary cell base assay for inhibitors of NSP2Pro Chikungunya virus (CHIKV); shares compounds with nsP2pro inh; cell-based CHIKV nsP2 protease reporter assay; Potency, µM (top dose mostly 51.1 µM), without a hit: at the highest dose activity change, negative = inhibition, usual class: inhibitors; hit rate 10% among 450; also: nearly all actives have a fitted effect of over 70% in size
CHIKV NSP2 FL: Selectivity profile for inhibitors of NSP2Pro chikungunya virus (CHIKV): Full length NSP2 enzyme counterscreen (CHIKV-NSP2); shares compounds with nsP2pro inh; Full-length CHIKV NSP2 protease enzymatic counterscreen; Potency, µM (top dose mostly 50.7 µM), for inactives: at the top dose activity change, negative = inhibition, hits mostly inhibitors; hit rate 39% among 410; AID 1964101, 2024; also: nearly all actives have a fitted effect of over 65% in size
Furin counter: Selectivity profile for inhibitors of NSP2Pro chikungunya virus (CHIKV): Human furin counterscreen. hit rate 6% among 410. Potency, µM (titrated, usually from 50.6 µM), for inactives: at the top dose activity change, negative = inhibition, actives largely listed as inhibitors. Recombinant human furin enzymatic counterscreen, fluorogenic substrate. shares compounds with nsP2pro inh
nsP2 NS23 pep: Selectivity profile for inhibitors of NSP2Pro chikungunya virus (CHIKV): Endogenous NS2/3 peptide Counterscreen. shares compounds with nsP2pro inh. Potency, µM (top dose mostly 51 µM), for the others: at the top dose activity change, negative = inhibition, usual class: inhibitors. hit rate 34% among 410. AID 1964103, 2024. Purified CHIKV nsP2 protease, endogenous NS2/3 peptide cleavage; also: nearly all actives have a fitted effect of over 55% in size
Papain cs: Selectivity profile for inhibitors of NSP2Pro chikungunya virus (CHIKV): Papain Counterscreen. Potency, µM (series often up to 51 µM), inactives show at the top dose activity change, negative = inhibition, actives largely listed as inhibitors. AID 1964104, 2024. purified papain protease activity, enzymatic inhibition. shares compounds with nsP2pro inh. hit rate 5% among 410
nsP2pro confirm: Confirmatory qHTS for inhibitors of NSP2Pro chikungunya virus (CHIKV); shares compounds with nsP2pro inh; CHIKV nsP2 protease enzymatic activity, qHTS; Potency, µM (doses to about 25.5 µM), for the others: at the top dose activity change, negative = inhibition, most hits filed as inhibitors; hit rate 43% among 410; also: nearly all actives have a fitted effect of over 75% in size
HCV NS3 counter: Selectivity profile for inhibitors of NSP2Pro chikungunya virus (CHIKV): NS34A-HCV Counterscreen | shares compounds with nsP2pro inh | HCV NS3/4A protease biochemical counterscreen | Potency, µM (titrated, usually from 50.9 µM), actives largely listed as inhibitors | hit rate 20% among 410; also: nearly all actives have a fitted effect of over 55% in size
The depositor's hits bear a star; i = inactive; ? = inconclusive; [ ] = dose if it differs, or a comment. Calls follow the shape of the full dose curve. % is scaled to controls: 0 for no effect and ±100 for the full control effect; potency is read from the fitted curve at half-maximal effect.

SMILES	nsP2pro inh	others
COc1ccccc1CC(=O)N1CCN(C2CCN(C)C2=O)CC1 (centres undefined)	2%
CCOc1ccc(/C=C/c2nc3ccccc3n2S(=O)(=O)c2ccc(Br)cc2)cc1	-20%
O=C(CSc1oc(-c2ccccc2)nc1S(=O)(=O)c1ccccc1)c1ccccc1	-25%
Cc1ccc(Nc2ncc(C(=O)N3CCN(c4cccc(Cl)c4)CC3)c3ccccc23)cc1Cl	-20%
COc1ccc(CN(Cc2ccccc2)C(=O)c2ccccc2O)cc1	-13%
CN(CCC1CCOCC1)C(=O)c1ccc(OC2CCN(C(=O)C3CC3)CC2)cc1	i
CCCNC(=O)N[C@@H]1CCC[C@@H](C(=O)NCCOC)CC(=O)N(C)C1	4µM*	nsP2 cell sec=21%;CHIKV NSP2 FL=15µM*;Furin counter=?;nsP2 NS23 pep=24µM*;Papain cs=4%;nsP2pro confirm=4.1µM*;HCV NS3 counter=?
COc1ccc(CNC(=O)c2nc(SCc3ccccc3F)ncc2Cl)cc1	-19%
O=C(O)[C@H]1O[C@@H](Oc2cc3oc(-c4ccccc4)cc(=O)c3c(O)c2O)[C@H](O)[C@@H](O)[C@@H]1O	-9%
O=S(=O)(Nc1cc(Cl)c(Oc2cnc3ccccc3c2)c(Cl)c1)c1ccc(Cl)cc1Cl	3%
COc1ccccc1CCN1CCCC(CN(C)C(=O)Nc2ccccc2)C1 (centres undefined)	4%
O=C1N/C(=C\c2ccco2)C(=O)N1Cc1ccc(F)cc1	i
O=C1NC2CCCCN2C12CCN(CCCN1c3ccccc3CCc3ccc(Cl)cc31)CC2 (centres undefined)	57%
CC(C)CCNC(=O)[C@H](CC(C)C)NC(=O)[C@H]1O[C@@H]1C(=O)NCc1cccc(C#N)c1	2.5µM*	nsP2 cell sec=?;CHIKV NSP2 FL=6.5µM*;Furin counter=1%;nsP2 NS23 pep=5.8µM*;Papain cs=2.6µM*;nsP2pro confirm=2.5µM*;HCV NS3 counter=i
Cc1c(C(=O)N[C@@H]2COCC[C@H]2Oc2ccc(C(N)=O)cc2)cnn1C	3%
C=C(C(=O)O[C@H]1C/C(C)=C/CC/C(CO)=C/[C@H]2OC(=O)C(=C)[C@H]12)C(O)CO (some centres undefined)	5.4µM*	nsP2 cell sec=?;CHIKV NSP2 FL=10µM*;Furin counter=-4%[33.5 µM];nsP2 NS23 pep=?;Papain cs=-5%[33.5 µM];nsP2pro confirm=4.4µM*;HCV NS3 counter=i
COc1ccc(-c2nc(-c3ccccc3)c(NCc3ccccc3)o2)cc1	7%[5.1 µM]
Cc1noc(C)c1S(=O)(=O)N1C[C@@H](Oc2cccnc2)C[C@H]1C(N)=O	2%
CC1=C2C[C@@]3(C)C(CCC[C@@H]3C)C(O)C2OC1=O (some centres undefined)	9.9µM*	nsP2 cell sec=-11%;CHIKV NSP2 FL=13µM*;Furin counter=-2%;nsP2 NS23 pep=?;Papain cs=?;nsP2pro confirm=7.1µM*;HCV NS3 counter=i
CN1CCCCC(CC(=O)NCc2cc(F)ccc2F)C1=O (centres undefined)	-3%
CC1CCC2C(C(=O)O)=CC3(O)CC(C)(C)CC123 (centres undefined)	-14%
